Entries with a potency or affinity are not part of this list.

In one assay the test system is Staphylococcus aureus. The conditions noted are these: Concentration 32 ug.mL-1;; ASSAY_TEST Inhibition of Bacterial Growth; detection method Absorption (OD600); MEDIA CAMHB; plate type 384well; NBS; CORNING #3640; time 18 hr.
The next assay has as its system Escherichia coli. To be noted: Concentration 32 ug.mL-1;; ASSAY_TEST Inhibition of Bacterial Growth; detection method Absorption (OD600); MEDIA CAMHB; plate type 384well; NBS; CORNING #3640; time 18 hr.

In the case of `COc1cc(OC)c(NC(=O)Cn2nc3c(Oc4ccccc4)nccn3c2=O)cc1Cl`, the Inhibition – broadly, the change of the read-out against control, counted positive when it falls – in the assay with Staphylococcus aureus was -15.01%; in the assay with Escherichia coli, -15.59%.
For `COc1ccc(CNC(=O)CSc2nnc3c4cc(-c5ccc(C)cc5)nn4ccn23)cc1`, in that order: 4.45% and -3.09%.
For `O=c1n(Cc2nc(-c3ccc(Br)cc3)no2)nc2ccc(-c3ccccc3)nn12`, in that order: 5.03% and -5.77%.
In the case of `Cc1cccc(Cn2nc3c(=O)n(-c4cccc(Cl)c4C)ccn3c2=O)c1`, the figures for the Inhibition in the assay with Staphylococcus aureus and in the assay with Escherichia coli were -1.78% and -16.69%, respectively.
For `Cc1ccc(NC(=O)Cn2nc3c(Sc4ccccc4)nc4ccccc4n3c2=O)cc1C`, the Inhibition in the assay with Staphylococcus aureus is recorded as -2.53%; in the assay on Escherichia coli it was -4.65%.
Regarding `Cc1ccc(C)c(Cn2nc3n(CCC(C)C)c(=O)c4sccc4n3c2=O)c1`, the Inhibition amounted to 8.96% with Staphylococcus aureus and 1.02% in the assay with Escherichia coli.
For the compound `Cc1cc2nn(CC(=O)Nc3ccc(C)c(F)c3)c(=O)n2c(Nc2ccc(C)c(F)c2)n1`, the values for the Inhibition in the assay with Staphylococcus aureus and in the assay on Escherichia coli were 6.9% and -1.96%, respectively.
As for `Cc1ccccc1CN(c1ccc(C(C)C)cc1)S(=O)(=O)c1cccn2c(C)nnc12`, the Inhibition with Staphylococcus aureus is 9.54%; in the assay with Escherichia coli, -1.18%.
`COc1ccc(CN(c2ccc(F)cc2)S(=O)(=O)c2cccn3cnnc23)cc1F`: the Inhibition with Staphylococcus aureus was 11.25%; in the assay with Escherichia coli, -4.31%.
For `Cc1ccc(C)c(Cn2nc3c(=O)n(-c4cccc(Cl)c4C)ccn3c2=O)c1`, the Inhibition is listed as -0.35% in the assay with Staphylococcus aureus and -10.27% in the assay on Escherichia coli.
For the compound `CCCCOc1ccc(-c2cc3c4nnc(SCC(=O)Nc5ccccc5F)n4ccn3n2)cc1`, the Inhibition in the assay with Staphylococcus aureus is reported as -0.1%; in the assay with Escherichia coli it was -3.53%.
In the case of `COc1ccc(-c2cc3c4nn(CC(=O)Nc5ccccc5OC)c(=O)n4ccn3n2)cc1`, the results for the Inhibition in the assay with Staphylococcus aureus and in the assay with Escherichia coli were 2.83% and -1.9%, respectively.
Regarding `Cc1cccc(C)c1NC(=O)Cn1nc2c3cc(-c4ccc(Cl)cc4)nn3ccn2c1=O`, the Inhibition in the assay with Staphylococcus aureus is -1.34%; in the assay on Escherichia coli, -1.58%.
With `COc1cccc(CN(c2cccc(F)c2)S(=O)(=O)c2ccc3nnc(C)n3c2)c1`, the figures for the Inhibition in the assay on Staphylococcus aureus and in the assay on Escherichia coli were -5.28% and -2.32%, respectively.
Take `COc1ccc(NC(=O)c2ccc3nn(CC(=O)Nc4ccc(C(C)C)cc4)c(=O)n3c2)cc1`: the Inhibition in the assay with Staphylococcus aureus is reported as 9.69%; with Escherichia coli, -3.43%.
Consider `Cc1ccc(-c2ccc3nnc(CCC(=O)NCc4ccc(C(C)C)cc4)n3n2)cc1C`, for which the Inhibition with Staphylococcus aureus is on record as 2.18%; in the assay on Escherichia coli, -3.19%.
For `Cc1ccc(C)c(NC(=O)Cn2nc3c4cc(-c5ccc(C)c(C)c5)nn4ccn3c2=O)c1`, in that order: 4.52% and -6.72%.
In the case of `COc1cccc(-n2ccn3c(SCc4c(F)cccc4Cl)nnc3c2=O)c1`, the Inhibition is listed as 2.96% with Staphylococcus aureus and -9.46% with Escherichia coli.
Turning to `COc1ccc(-c2cc3c4nnc(SCC(=O)Nc5cccc(Cl)c5C)n4ccn3n2)cc1`, the Inhibition is -7.92% in the assay with Staphylococcus aureus and -11.64% with Escherichia coli.
For `CCc1nnc2c(S(=O)(=O)N(Cc3ccc(OC)c(F)c3)c3ccccc3)cccn12`, in that order: 14.47% and 1.05%.
Turning to `CC(C)c1nnc2c(SCC(=O)Nc3cccc(Cl)c3)nc3ccccc3n12`, the Inhibition in the assay with Staphylococcus aureus is given as 8.54%; in the assay on Escherichia coli it was 0%.
Consider `Cc1cc(C)c(NC(=O)Cn2nc3ccc(SC(C)(C)C)nn3c2=O)c(C)c1`, for which the results for the Inhibition in the assay with Staphylococcus aureus and in the assay on Escherichia coli were 11.62% and -0.74%, respectively.
Turning to `COc1ccccc1NC(=O)Cn1nc2n(CCCOC(C)C)c(=O)c3ccccc3n2c1=O`, the Inhibition with Staphylococcus aureus is on record as 11.96%; with Escherichia coli, 2.24%.
Consider `CC(C)(C)Sc1ccc2nn(CC(=O)N3CCN(c4ccc(F)cc4)CC3)c(=O)n2n1`, for which the Inhibition with Staphylococcus aureus is given as 4%; in the assay on Escherichia coli, 5.62%.
As for `CC(C)NC(=O)Cn1nc2nc(Nc3ccc(F)cc3)ccn2c1=O`, the Inhibition with Staphylococcus aureus is reported as 8.74%; with Escherichia coli, -2.64%.
Turning to `Cc1ccc(-c2cc3c4nn(CC(=O)Nc5cccc(Br)c5)c(=O)n4ccn3n2)cc1`, the Inhibition with Staphylococcus aureus turned out to be 8.15%; in the assay with Escherichia coli, 0.32%.
The corresponding values for `CCOc1ccc(-n2ccn3c(SCC(=O)Nc4cccc(Cl)c4)nnc3c2=O)cc1` are -0.75% and 2.43%.
Regarding `Cc1cc(C)cc(N(Cc2cccc(Cl)c2)S(=O)(=O)c2cccn3cnnc23)c1`, the results for the Inhibition in the assay with Staphylococcus aureus and with Escherichia coli were 7.13% and -3.73%, respectively.
As to `Cc1cc2nn(CC(=O)Nc3cccc(F)c3)c(=O)n2c(Nc2ccc(F)c(C)c2)n1`, the Inhibition in the assay on Staphylococcus aureus is listed as -1.56%; in the assay with Escherichia coli it was -7.72%.
Consider `COc1ccc(-c2cc3c4nn(CC(=O)Nc5ccc(OC)c(OC)c5)c(=O)n4ccn3n2)cc1`, for which the Inhibition in the assay with Staphylococcus aureus came out at 2.65%; in the assay on Escherichia coli, 2.66%.
Regarding `COC(=O)c1ccc(NC(=O)CSc2nc3ccccc3n3c(C(C)C)nnc23)cc1`, the values for the Inhibition in the assay with Staphylococcus aureus and in the assay on Escherichia coli were 12.04% and -0.7%, respectively.
`N#Cc1cccc(NC(=O)Cn2nc3c4cc(-c5ccc(Cl)cc5)nn4ccn3c2=O)c1`: the figures for the Inhibition in the assay with Staphylococcus aureus and with Escherichia coli were 2.28% and -5.31%, respectively.
